# Laboratory results published in PubChem BioAssay AID504333 (National Center for Advancing Translational Sciences (NCATS), 2011).
# The campaign covered roughly 360,000 compounds. About 16,000 (4.4%) were called active. Roughly 9% stayed inconclusive and do not appear here. Calls follow the shape of the dose curve; as a rule, active = well fitted inhibition curve with a large enough effect; inconclusive = small, poorly fitted or top-dose-only effect; inactive = no such curve, though single readings can be large or run the other way. Only a selection was taken, and actives are over-represented in it overall.
# Molecular target: Bromodomain adjacent to zinc finger domain protein 2B (Homo sapiens) (UniProt Q9UIF8)
# Sequence (Q9UIF8 whole entry, looked up, the tested form may be a part): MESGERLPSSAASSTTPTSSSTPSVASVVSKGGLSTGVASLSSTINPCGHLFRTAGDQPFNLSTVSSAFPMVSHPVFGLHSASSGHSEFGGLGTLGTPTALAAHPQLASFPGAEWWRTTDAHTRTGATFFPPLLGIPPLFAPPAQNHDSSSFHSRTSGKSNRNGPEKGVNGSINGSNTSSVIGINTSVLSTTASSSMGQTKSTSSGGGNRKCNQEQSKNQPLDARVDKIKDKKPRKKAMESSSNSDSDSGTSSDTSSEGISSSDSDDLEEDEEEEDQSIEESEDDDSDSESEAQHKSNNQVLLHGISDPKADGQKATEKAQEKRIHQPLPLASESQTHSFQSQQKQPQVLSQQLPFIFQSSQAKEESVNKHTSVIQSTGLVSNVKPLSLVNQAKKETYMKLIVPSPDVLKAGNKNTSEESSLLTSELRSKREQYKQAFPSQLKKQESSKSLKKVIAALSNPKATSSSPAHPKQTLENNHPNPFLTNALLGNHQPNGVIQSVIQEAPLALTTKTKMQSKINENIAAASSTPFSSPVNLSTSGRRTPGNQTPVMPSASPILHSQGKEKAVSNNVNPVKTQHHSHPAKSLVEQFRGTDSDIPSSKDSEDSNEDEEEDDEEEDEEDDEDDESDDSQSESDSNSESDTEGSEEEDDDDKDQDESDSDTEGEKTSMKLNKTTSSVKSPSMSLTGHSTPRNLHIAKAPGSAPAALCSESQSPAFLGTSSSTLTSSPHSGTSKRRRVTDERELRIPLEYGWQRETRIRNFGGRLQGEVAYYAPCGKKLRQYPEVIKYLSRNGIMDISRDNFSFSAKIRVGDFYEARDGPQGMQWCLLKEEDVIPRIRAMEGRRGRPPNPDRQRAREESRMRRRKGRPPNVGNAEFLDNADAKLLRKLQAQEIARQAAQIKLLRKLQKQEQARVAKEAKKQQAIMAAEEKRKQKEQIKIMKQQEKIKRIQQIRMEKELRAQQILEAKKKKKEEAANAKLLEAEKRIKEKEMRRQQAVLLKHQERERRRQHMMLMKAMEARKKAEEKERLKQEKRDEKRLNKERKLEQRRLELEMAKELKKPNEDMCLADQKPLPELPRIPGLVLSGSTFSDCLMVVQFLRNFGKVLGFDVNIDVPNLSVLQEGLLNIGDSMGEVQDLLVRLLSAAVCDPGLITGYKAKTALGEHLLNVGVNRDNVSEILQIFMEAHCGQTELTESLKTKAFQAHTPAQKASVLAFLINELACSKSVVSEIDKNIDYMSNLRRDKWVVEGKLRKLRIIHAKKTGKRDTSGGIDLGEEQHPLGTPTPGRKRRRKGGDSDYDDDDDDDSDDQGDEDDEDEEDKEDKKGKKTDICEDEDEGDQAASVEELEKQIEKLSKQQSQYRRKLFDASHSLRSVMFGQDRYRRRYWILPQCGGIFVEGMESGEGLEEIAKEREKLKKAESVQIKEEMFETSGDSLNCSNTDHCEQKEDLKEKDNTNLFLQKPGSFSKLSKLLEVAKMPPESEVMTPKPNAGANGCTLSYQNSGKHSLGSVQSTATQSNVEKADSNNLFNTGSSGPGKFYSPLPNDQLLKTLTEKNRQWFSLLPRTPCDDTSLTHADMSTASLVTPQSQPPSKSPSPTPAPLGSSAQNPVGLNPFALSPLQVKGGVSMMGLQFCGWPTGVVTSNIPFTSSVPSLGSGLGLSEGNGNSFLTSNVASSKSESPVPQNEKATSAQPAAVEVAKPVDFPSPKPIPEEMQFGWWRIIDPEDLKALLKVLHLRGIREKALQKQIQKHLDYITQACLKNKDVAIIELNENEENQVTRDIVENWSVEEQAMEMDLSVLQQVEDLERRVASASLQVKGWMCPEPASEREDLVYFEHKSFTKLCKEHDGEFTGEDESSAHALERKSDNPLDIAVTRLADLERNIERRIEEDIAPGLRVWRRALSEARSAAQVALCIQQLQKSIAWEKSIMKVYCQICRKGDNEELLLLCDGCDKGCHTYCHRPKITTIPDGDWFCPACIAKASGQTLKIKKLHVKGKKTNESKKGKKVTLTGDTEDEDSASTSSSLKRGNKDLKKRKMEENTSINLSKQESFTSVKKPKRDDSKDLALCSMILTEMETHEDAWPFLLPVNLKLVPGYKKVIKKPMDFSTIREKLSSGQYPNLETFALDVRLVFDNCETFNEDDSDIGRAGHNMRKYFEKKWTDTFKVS
# Assay: qHTS Assay for Inhibitors of BAZ2B; also: nearly all actives have a fitted effect of over 60% in size
# Settings: AlphaScreen BAZ2B-H3K14Ac peptide displacement; series mostly up to 114 µM; activity change, negative = inhibition: at the top concentration
# In short: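 Multi-concentration screen (max 110 uM) measuring displacement of acetylated histone H3 peptide from BAZ2B by AlphaScreen, using 50 nM protein, 50 nM peptide and 10 ug/mL streptavidin donor plus Ni-chelate acceptor beads.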
# % is scaled to controls: 0 for no effect and ±100 for the full control effect; potency is read from the fitted curve at half-maximal effect.
Structure (SMILES),"activity change, negative = inhibition",Potency
CCOC(=O)c1ccc(NC(=O)CC2C(=O)N(c3cccc(OC)c3)C(=O)N2C2CCCCC2)cc1 (configuration not stated),-9.85% (inactive),
COc1ccc2c(c1OC)C(=O)N(c1ncn[nH]1)C2,,56.2 µM (active)
Cc1c(CC(=O)N2CCN(C(=O)C3COc4ccccc4O3)CC2)c(=O)oc2c(O)c(O)ccc12 (configuration not stated),,7.94 µM (active)
CCOC(=O)c1c(NC(=O)/C(C#N)=C/c2ccccc2)sc2c1CCC2,-2.86% (inactive),
COc1cccc(NC(=O)c2ccc3c(SCC(=O)O)c4c(nc3c2)CCCC4)c1,-23.9% (inactive),
O=C(NCc1cccnc1)C(=O)Nc1nc(-c2ccccc2)cs1,-7.21% (inactive),
Cc1ccsc1CN(C(=O)c1oc2ccc(Br)cc2c1C)C1CCS(=O)(=O)C1 (configuration not stated),-15.3% (inactive),
N#Cc1nc(-c2ccc(OCc3ccccc3)cc2)oc1NCCCN1CCOCC1,,50.1 µM (active)
CC(C)(C)OC(=O)N1CCC(c2c(C(=O)NCCc3ccsc3)cnn2-c2ccc(F)cc2F)CC1,-1.06% [at 57.1 µM] (inactive),
NC(=O)C1CCN(C(=O)c2cccc(NC(=O)c3nsc4ccccc34)c2)CC1,4.68% (inactive),
COc1cccc(N2CCN(C(=O)CCCCCn3c(=O)[nH]c4ccccc4c3=O)CC2)c1,-17.1% (inactive),
CC(C)c1ccc(Cn2c(COc3ccccc3)nc3ccccc32)cc1,50.3% (inactive),
COCc1ccc(CN2CCC(Oc3ccc(C(=O)NCc4ccccn4)cc3)CC2)o1,0.52% (inactive),
COc1cc(C)cc(CN2CCC(Cc3ccccc3)CC2)c1O,-25.9% (inactive),
COc1cc(NC(=O)c2cc(C3CC3)nc3c2c(C)nn3-c2ccccc2)cc(OC)c1,10.3% [at 57.1 µM] (inactive),
Cc1cccnc1NC(=O)c1cccc(S(=O)(=O)N2CCN(c3ccc(F)cc3)CC2)c1,-30.1% (inactive),
CC(C)(C)N(CC#CCC(O)(c1ccccc1)C1CCCC1)CCO (configuration not stated),,79.4 µM (active)
COC(=O)c1ccc(NC(=O)c2cc(S(=O)(=O)N3CCC(C)CC3)cn2C)cc1,4.42% (inactive),
Cc1cccc(C(=O)OCC(=O)Nc2ccc(F)cc2)c1,,inactive
Cc1ccc(NC(=S)NCCc2ccc(Cl)cc2)c(C)c1,,79.4 µM (active)
CCc1ccc(CNC(=O)c2ccc(CS(=O)c3ccc(Br)cc3)o2)cc1 (configuration not stated),0.453% (inactive),

Structure (SMILES),"activity change, negative = inhibition",Potency
OC(C#CCN1CCOCC1)(c1ccccc1)C1CCCCC1 (configuration not stated),-5.69% [at 57.1 µM] (inactive),
O=C(Cn1ncc2c3ccccc3n(Cc3ccccc3)c2c1=O)NC1CCCCCC1,-0.79% (inactive),
COc1ccc2c(c1)c(N1CCCC1=O)c(C(=O)Nc1ccc(OC)c(Cl)c1)n2C,-34.8% (inactive),
Cc1onc(-c2ccc(F)cc2F)c1C(=O)Nc1cccc(C(F)(F)F)c1,-2.91% (inactive),
Cc1c(Cl)cnc(NC(=O)COC(=O)c2ccc(S(=O)(=O)NCc3ccco3)cc2)c1Cl,,50.1 µM (active)
CCc1ccc(OCC2c3cc(OC)c(OC)cc3CCN2C(C)=O)cc1 (configuration not stated),-16.9% (inactive),
Cc1cc2c(cc1S(=O)(=O)CCC(=O)Nc1ccc(OC(F)(F)F)cc1)OCC(=O)N2,1.13% (inactive),
COc1ccc(CCNC(=O)c2ccc3c(c2)nc(C)n3-c2ccc(Br)cc2)cc1OC,-23.5% (inactive),
CN(CC(=O)Nc1cccc(C(F)(F)F)c1)S(=O)(=O)c1cccs1,2.07% (inactive),
CCc1ccc(CNC(=O)c2cc3c(=O)n(CC)c4ccccc4c3s2)cc1,-8.35% (inactive),
Cc1nn(CC(=O)NCCc2ccccc2)c(=O)c2c1sc1ccccc12,-18.3% (inactive),
CC(=O)NC(Cc1c[nH]c2ccccc12)C(=O)NCCc1ccccc1 (configuration not stated),-4.32% (inactive),
CCCSc1ncc(Cl)c(C(=O)Nc2sc3c(c2C(=O)NCCOC)CCCC3)n1,-19.1% (inactive),
CN(C)S(=O)(=O)N1CCN(c2ccc([N+](=O)[O-])cc2)CC1,-21.5% (inactive),
CCOc1cc(C)c(S(=O)(=O)NCc2ccccn2)cc1C,-7.56% (inactive),
O=C(O)c1ccc2c(c1)N(Cc1ccc(F)cc1)C(=O)c1ccccc1S2=O (configuration not stated),4.07% (inactive),
CCn1cc(NC(=O)Nc2ccc(OC)c(OC)c2)c(C(N)=O)n1,13.7% (inactive),
O=C(COc1ccc(Cl)cc1)Nc1ccc2c(c1)OCO2,3.44% (inactive),
Cc1ccccc1NC(=O)CN1C(=O)N/C(=C\c2cccn2-c2cccc(C(=O)O)c2)C1=O,,20 µM (active)
CCOC(=O)Cc1csc(NC(=O)CSc2nc(C)cc(=O)[nH]2)n1,,50.1 µM (active)
Cc1ccc(OCCn2c(CNc3ccccc3C)nc3ccccc32)cc1,-26.1% (inactive),

Structure (SMILES),"activity change, negative = inhibition",Potency
COC(=O)c1cnc(Nc2cc(C)ccc2OC)c2ccccc12,32.2% (inactive),
CC1(C(=O)NCCc2c[nH]c3ccccc23)C=CC2(CCCCC2)N1C(=O)c1ccccc1 (configuration not stated),-37.5% (inactive),
Clc1ccccc1CSc1nnc(-c2ccco2)c(-c2ccco2)n1,,14.1 µM (active)
Cc1nnc(SCC(=O)Nc2ccc(S(=O)(=O)Nc3ccc(Cl)nn3)cc2)s1,,50.1 µM (active)
COc1cc(NC(=O)c2noc3c2CSc2ccccc2-3)cc(OC)c1OC,-8.66% (inactive),
Cc1ccccc1Nc1nc(-c2cccnc2)cs1,,39.8 µM (active)
Cc1ccc(-n2c(SCC(=O)c3ccccc3)nc3c([nH]c4ccccc43)c2=O)cc1,2.93% (inactive),
CCOCCCNCc1ccc(OCc2ccc(F)cc2)c(OC)c1,-9.74% (inactive),
CN1CCN(c2oc(-c3ccc(COc4ccc(Cl)cc4)o3)nc2C#N)CC1,,25.1 µM (active)
COc1ccc(OC)c(CCNC(=O)c2nn(C)c3c2CS(=O)(=O)c2ccccc2-3)c1,-27.6% (inactive),
O=C(CSc1nc2c(c(=O)[nH]1)CN(Cc1ccc3c(c1)OCO3)CC2)Nc1cc(F)ccc1F,0.671% (inactive),
Cc1nnc(SCC(=O)Nn2cnnc2)s1,-2.33% (inactive),
O=C(O)C1=C[C@H](c2cccs2)C[C@H](OCCCCO)O1,,79.4 µM (active)
COc1ccc(CCN2C(=O)c3oc4cc(C)cc(C)c4c(=O)c3C2c2ccccc2F)cc1OC (configuration not stated),7.46% (inactive),
Cc1cccc(C(=O)Nc2ccc(-c3nc4ccccc4s3)c(C)c2)c1,0.838% (inactive),
COc1cc(OC)c2ccc(=O)oc2c1C(CCN1CCN(c2ccccc2)CC1)c1ccc2c(c1)OCO2 (configuration not stated),,25.1 µM (active)
COc1ccc(-c2cc(-c3nc(-c4cc(OC)c(OC)c(OC)c4)no3)[nH]n2)c(OC)c1,-1.15% (inactive),
COc1ccccc1CNC(=O)Cn1nc(C)c2nn(-c3ccc(Cl)cc3)c(C)c2c1=O,5.44% (inactive),
Cc1cccc(OCCCC(=O)Nc2sc3c(c2C(N)=O)CCC(C)C3)c1 (configuration not stated),-8.35% (inactive),
COc1ccccc1N1CCN(c2ncnc3onc(-c4ccc(F)cc4)c23)CC1,3.92% [at 57.1 µM] (inactive),
